Screening results as filed in PubChem.
Dicer inh – inhibitors of human Dicer processing of pre-microRNA; cat-ELCCA pre-miR-21 Dicer processing, chemiluminescence; hits give high values; z-score at 25 µM; Q9UPY3; 6% of 47,000 active; in the data active = z-score above about 3, passing the limit was not always enough;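 note: higher signal means more uncleaved substrate so more Dicer inhibition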
Target sequence (Q9UPY3 whole entry, looked up): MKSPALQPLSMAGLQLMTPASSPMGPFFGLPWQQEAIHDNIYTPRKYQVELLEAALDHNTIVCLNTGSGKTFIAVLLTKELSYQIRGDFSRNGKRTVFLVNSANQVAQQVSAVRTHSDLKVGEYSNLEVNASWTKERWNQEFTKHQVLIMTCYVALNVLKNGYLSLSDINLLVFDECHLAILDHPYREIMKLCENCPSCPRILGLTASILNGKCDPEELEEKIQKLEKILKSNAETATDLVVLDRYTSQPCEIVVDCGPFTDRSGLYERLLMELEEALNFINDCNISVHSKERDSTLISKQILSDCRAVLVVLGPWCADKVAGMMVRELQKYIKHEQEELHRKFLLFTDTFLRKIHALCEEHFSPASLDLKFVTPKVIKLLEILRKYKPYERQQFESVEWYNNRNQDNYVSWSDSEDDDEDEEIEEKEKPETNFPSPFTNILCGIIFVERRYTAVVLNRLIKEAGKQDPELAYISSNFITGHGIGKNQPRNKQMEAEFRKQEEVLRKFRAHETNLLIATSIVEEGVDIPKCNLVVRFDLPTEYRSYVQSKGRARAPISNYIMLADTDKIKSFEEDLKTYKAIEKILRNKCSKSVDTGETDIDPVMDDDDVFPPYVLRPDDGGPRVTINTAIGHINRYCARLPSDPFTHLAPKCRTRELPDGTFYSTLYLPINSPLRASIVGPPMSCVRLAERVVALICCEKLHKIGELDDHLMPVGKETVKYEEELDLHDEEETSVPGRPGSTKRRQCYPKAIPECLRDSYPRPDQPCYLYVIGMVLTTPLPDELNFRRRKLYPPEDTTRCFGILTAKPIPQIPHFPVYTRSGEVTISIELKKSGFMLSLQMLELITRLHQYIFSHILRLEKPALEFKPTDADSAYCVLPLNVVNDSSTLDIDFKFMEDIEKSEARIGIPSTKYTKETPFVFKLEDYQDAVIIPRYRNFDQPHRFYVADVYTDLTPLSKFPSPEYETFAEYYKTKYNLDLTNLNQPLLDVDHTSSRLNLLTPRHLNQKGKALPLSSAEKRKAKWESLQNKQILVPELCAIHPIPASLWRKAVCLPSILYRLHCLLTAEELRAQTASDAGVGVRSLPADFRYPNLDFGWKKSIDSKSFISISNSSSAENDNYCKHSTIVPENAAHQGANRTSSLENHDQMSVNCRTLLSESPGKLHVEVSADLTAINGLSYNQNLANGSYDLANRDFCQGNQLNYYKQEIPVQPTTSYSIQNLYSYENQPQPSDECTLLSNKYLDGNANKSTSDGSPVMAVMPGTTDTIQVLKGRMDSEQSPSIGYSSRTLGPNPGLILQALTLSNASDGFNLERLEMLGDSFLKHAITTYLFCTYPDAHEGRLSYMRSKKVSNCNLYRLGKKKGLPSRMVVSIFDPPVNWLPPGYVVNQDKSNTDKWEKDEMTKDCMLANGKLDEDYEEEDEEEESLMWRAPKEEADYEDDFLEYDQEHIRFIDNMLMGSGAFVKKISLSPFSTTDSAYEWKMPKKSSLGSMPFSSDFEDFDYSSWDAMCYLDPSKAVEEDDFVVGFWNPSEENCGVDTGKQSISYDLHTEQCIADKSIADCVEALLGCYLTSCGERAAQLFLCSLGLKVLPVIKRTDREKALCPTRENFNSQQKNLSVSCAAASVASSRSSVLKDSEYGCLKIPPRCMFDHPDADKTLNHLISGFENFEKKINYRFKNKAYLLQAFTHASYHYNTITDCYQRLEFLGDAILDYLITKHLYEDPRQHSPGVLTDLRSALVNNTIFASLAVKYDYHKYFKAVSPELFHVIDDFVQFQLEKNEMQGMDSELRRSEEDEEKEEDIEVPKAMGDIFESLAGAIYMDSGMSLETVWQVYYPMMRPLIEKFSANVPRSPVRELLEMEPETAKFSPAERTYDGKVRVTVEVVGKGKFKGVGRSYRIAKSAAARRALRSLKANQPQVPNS
Of the large screens only hits and unclear results are named; the others gave an inactive call. The sample as a whole holds a higher share of hits than the screen did.

COc1cc(C2Nc3c(C)cccc3-c3cc(C)nn32)ccc1O (configuration not stated)	none
Clc1ccc(-c2csc(N/N=C\c3[nH]ncc3Br)n2)cc1	none
COc1ccccc1C1Nc2ccccc2NC2=C1C(=O)CC(c1ccccc1)C2 (configuration not stated)	none
Cc1cc(N2C(=O)CC3(CCCC3)CC2=O)ccc1Br	Dicer inh 3.17
COc1ccccc1-n1cnc2cc(NCc3ccco3)ccc21	Dicer inh 6.55
CSc1nsc(SCC(=O)NC2=NC(=O)C(C)S2)n1 (configuration not stated)	none
Cc1ccc(C(NC(=O)C(C)C)c2cc(Cl)c3cccnc3c2O)cc1 (configuration not stated)	none
CCOCCOC(=O)C1=C(C)NC2=C(C(=O)CC(c3ccccc3)C2)C1c1cccc2ccccc12 (configuration not stated)	Dicer inh 5.2
CN(/N=C/c1ccccc1Cl)c1ncc(C(F)(F)F)cc1Cl	none
CCOC(=O)c1ccc2c(c1)[C@@H]1C=CC[C@@H]1[C@H](c1cccc(OC)c1OC)N2	none
Oc1ccc(C2Oc3ccccc3C3CC(c4ccccc4O)=NN32)cc1 (configuration not stated)	Dicer inh 18
O=C(Cn1c(-c2cncs2)nc2ccccc21)Nc1ccc2c(c1)OCCO2	Dicer inh 4.2
COC(=O)c1c(NC(=O)c2ccc(Cl)cc2)csc1C	none
COc1ccc(CN2CCN(C3CCCC3)CC2)cc1OCc1ccccc1	none
Cc1cc(C)c(NS(=O)(=O)c2ccc3[nH]c(=O)[nH]c3c2)c(C)c1	none
Cc1onc(-c2c(Cl)cccc2Cl)c1CSC(=S)SC(C)(C)C	none
O=C(NC(=S)Nc1cc(-c2cccs2)[nH]n1)c1ccccc1	none
Oc1ccccc1CNc1nc2c(s1)CCc1ccccc1-2	Dicer inh 4.27
C=CCC1CC(=O)N(c2ccc(C)c(F)c2)C1=O (configuration not stated)	none
O=S(=O)(NCc1ccc(C(F)(F)F)cc1)c1cc(Br)c(Br)s1	none
COc1cc(OC)cc(-c2nc3n(n2)C(c2ccc(F)cc2)C2=C(CCCC2=O)N3)c1 (configuration not stated)	none
COC(=O)C1=C(C)N=C2SCCC(=O)N2C1c1cccc(Cl)c1 (configuration not stated)	none
Cc1cc2n(n1)C(c1ccccc1O)Nc1c(C)cccc1-2 (configuration not stated)	Dicer inh 5.2
Cc1ccccc1Nc1nc(C2(C)CC(C(C)C)C(=O)O2)cs1 (configuration not stated)	none
Fc1ccc2[nH]c(CN3CCN(c4ccccn4)CC3)cc2c1	none
CC(C)NC(=O)NNc1ccc(-c2csnn2)cc1	none
ClC1(Cl)CC1CSC1=NCCN1 (configuration not stated)	none
Nc1nc(Nc2ccccc2)nc(NCc2ccccc2)c1[N+](=O)[O-]	none
CN(C)/C=N/c1nc(Sc2c(Cl)cccc2[N+](=O)[O-])n[nH]1	none
O=c1[nH]c(-c2cccc([N+](=O)[O-])c2)nc2ccccc12	none
O=C(Nc1nc2ccccc2n1CCN1CCOCC1)C1CCCCC1	none
O=[N+]([O-])c1c(Nc2cccc(C(F)(F)F)c2)ncnc1Nc1cccc(C(F)(F)F)c1	none
COc1ccc(C2=NN(C(=O)CCCC(=O)O)C(c3ccc(Cl)cc3)C2)cc1OC (configuration not stated)	none
O=C(c1ccc(F)c(Cl)c1)c1ccc(F)c(Cl)c1	none
CCN(CC)CCn1c(NCc2cc(OC)ccc2OC)nc2ccccc21	none
Cc1ccc(S(=O)(=O)Nc2nc3n(n2)C(c2ccccc2)C=C(c2ccccc2)N3)cc1 (configuration not stated)	none
CCOC(=O)C1=NN(c2ccc(C)cc2)/C(=C/C2=NCCc3cc(OC)c(OC)cc32)S1	Dicer inh 4.4
CNc1ncnc(Oc2ccc(Cl)cc2)c1[N+](=O)[O-]	none
Cc1ccccc1-c1cc(=O)c2cc(Cl)ccc2o1	none
O=C(Nc1ccc(OC(F)(F)F)cc1)NC1CCN(Cc2c(F)cccc2Cl)CC1	none
CCOC(=O)C1=C(c2ccccc2)Nc2ncnn2C1c1cccc(Br)c1 (configuration not stated)	Dicer inh 3.25
c1cncc(CN2CNc3nc4ccccc4n3C2)c1	Dicer inh 3
CCOC(=O)c1c(N/N=C/c2cccc(O)c2)n[nH]c1C	none
CC(C)COC(=O)CN1C(=O)C2C3c4ccccc4C(c4ccccc43)C2C1=O (configuration not stated)	none
N#Cc1cnn(-c2ccc(F)cc2)c1NC(=O)C1CCCCC1	none
CSc1n[nH]c(-c2ccc(C(C)(C)C)cc2)n1	none
O=C(CSc1nc(-c2ccc(Cl)cc2)[nH]c(=O)n1)Nc1ccc(Cl)cc1	none
Cc1ccnc(Nc2nc(-c3c(C)nc4cc(C)ccn34)cs2)c1	Dicer inh 5.6
CCOC(=O)c1c(NC(=O)c2ccco2)sc(C)c1-c1ccccc1	none
Nc1c(NCc2ccccc2)c(=O)c1=O	Dicer inh 3.3
Cc1sc2c(c1C)C(=O)/C(=C\Nc1ccccc1Cl)S(=O)(=O)N2C	Dicer inh 4.78
CCOC(=O)Cc1csc(NN=C(C)C)n1	none
O=C1CC(c2ccc3c(c2)OCO3)c2c(-c3ccccc3)nn(-c3ccccc3)c2N1 (configuration not stated)	none
